# Experimental data from PubChem BioAssay (NCATS).
# Records with an inconclusive call do not appear. A number with no mark means an inactive call. Active and inactive are the calls of the source. Calls come from the whole dose curve; as a rule, active = well fitted activation curve with a large enough effect; inconclusive = small, poorly fitted or top-dose-only effect, or another doubt; inactive = no such curve, though single readings can be large or run the other way.
# Molecular target: Rap guanine nucleotide exchange factor 3 (Homo sapiens) (UniProt O95398)
# Test: Counterscreen qHTS for agonist of cAMP-regulated guanine nucleotide exchange factor 3 (EPAC1) (AID 1645889); note: nearly all actives have a fitted effect of over 40% in size; for activation: % of control where 0% means no effect
# Conditions: EPAC1 Rap1B-BODIPY-GDP exchange, fluorescence; series mostly up to 154 µM; activation: at the top concentration
# From the text: Assay Provider (PI): Xiaodong Cheng Ph.D. The University of Texas Medical Branch, […], TX MLPCN Grant: NS066510 In multi-cellular eukaryotic organisms, the effects of cAMP are transduced by two ubiquitously-expressed intracellular cAMP receptors, the classic protein kinase A/cAMP-dependent protein kinase (PKA/cAPK) and the more recently discovered exchange protein directly activated by cAMP/cAMP-regulated guanine nucleotide exchange factor (EPAC/cAMP-GEF). Both PKA and EPAC are ubiquitously expressed in all tissues, and an increase in intracellular cAMP levels will lead to the activation of both PKA and EPAC. Therefore, careful dissections of the individual role and relative contribution of EPAC and PKA within the overall cAMP signaling in various model systems are critical for further elucidating the mechanism of cAMP signaling. To date no EPAC-specific antagonists and agonist, as well as isoform-specific agonists have been reported, and developing EPAC-specific pharmacological probes to determine the physiological functions that EPAC play in the overall cAMP-mediated signaling remains a major challenge within the research field. Furthermore, identified regulators of EPAC may lead to new mechanism-based therapeutic strategies specifically targeting the EPAC / cAMP-signaling components as EPAC has been implicated to play important roles in major human pathological conditions such as diabetes, heart disease, and cancer. This qHTS will be used to screen the Molecular Libraries Small Molecule Repository (MLSMR) as a concentration-titration series using the NCGC unique quantitative screening (qHTS) platform to find activators for EPAC1. In addition, this assay will also be used as a counterscreen for the EPAC2 qHTS. This fluorescent based assay is developed and validated for EPAC1 that measures exchange using EPAC effector Rap1 complex with BODIPY-GDP, a GDP analog with a tethered fluorophores. Activators are identified by monitoring the change in fluorescence signal as the exchanged free BODIPY-GDP has a reduced fluorescence compared to Rap1-bound BODIPY-GDP. Increase in signal (activation) is the desired outcome for the EPAC1 agonist while no activity in this assay is desired for the EPAC2 agonist counterscreen. Reference: [1] de Rooij, J., Zwartkruis, F. J., Verheijen, M. H., Cool, R. H., Nijman, S. M., Wittinghofer, A., and Bos, J.L. (1998) Nature 396, 474-477. Kawasaki, H., Springett, G. M., Mochizuki, N., Toki, S., Nakaya, M., Matsuda, M., Housman, D. E., and Graybiel, A. M. (1998) Science 282, 2275-2279.
# EPAC1 Counterscreen PROTOCOL TABLE SEQUENCE No. (e.g., 1, 2, 3, etc.); […] (e.g., Cells, Incubation, Reagent, etc.); VALUE and DESCRIPTION. 1. Reagent. 3 uL. [1x] 250 nM Rap1B-BODIPY-GDP, and 50 uM GDP. 2a. Compound. 23 nL. Control 6,572 uM cAMP (working concentration). 2b, 2c. Compound. 23 nL. Control activator and inhibitor; 234 - 30,000 uM cAMP and 16.4 - 10,000 uM. 2d. Compound. 46 nL. MLSMR follow-up library; 0.64 - 10,000 uM. 3. Time. 15 sec, 1000rpm. Centrifuge. 4. Time. 5 min. Incubation at room temperature. 5. Detector. Fluorescence. (Read 1), Ex/Em = 480 nm / 540 nm. 6. Time. 30 min. Incubation at room temperature. 7. Detector. Fluorescence. (Read 2), Ex/Em = 480 nm/ 540 nm. 8. Reagent. 1uL. Dispense either [4x] 10 uM cAMP or buffer. 9. Time. 15 sec, 1000 rpm. Centrifuge. 10. Time. 5 min. Incubation at room temperature. 11. Detector. Fluorescence. (Read 3), Ex/Em = 480 nm / 540 nm. 12. Time. 30 min. Incubation at room temperature. 13. Detector. Fluorescence. (Read 4), Ex/Em = 480 nm / 540 nm. NOTES (numbers refer to Sequence numbers above; values are from representative experiments) 1. Medium-binding black solid-bottom Greiner plates (789176-F). Dispense 3 uL of [1x] 250 nM Rap1B-BODIPY-GDP, and 50 uM GDP into columns 1 to 48. 2a. Control compound cAMP (6,572 uM, column 3, rows 1 to 32) single pin-transferred for a [final] of 50 uM. 2b. […]
# Potency is the fitted concentration of half-maximal effect.
SMILES,activation,Potency
Cc1ccc(S(=O)(=O)/N=C2/NC(=O)/C(=C/c3ccccc3)S2)cc1,7.77%,
Cc1ccc2c(c1)c1c(c(=O)n(-c3cccc(Cl)c3)c(=O)n1C)n2C,1.36%,
CC(C)Cc1csc(NC(=O)c2ccc(F)cc2)c1C(=O)O,-11.9%,
O=C(N/N=C/C=C\c1ccco1)c1ccccn1,22%,
CC1(C(=O)NS(=O)(=O)c2cccc(F)c2)CCN1C(=O)C1(c2ccc(Cl)cc2)CCC1 (stereo not given),-10.7%,
Nc1ncnc2c1nc(Br)n2[C@@H]1O[C@@H]2COP(=O)(O)O[C@H]2[C@H]1O,17.5%,
COCCNC(=O)CSc1nc2cc3c(cc2c(=O)n1CCCCCC(=O)NCc1ccc(OC)cc1)OCO3,24.2%,
Cc1ccc2c(c1)-c1c(c(C(=O)N3CCN(c4cc(C)ccc4C)CC3)nn1C)CS2,-1.64%,
Nc1c(-c2nc(-c3cccs3)no2)nnn1-c1cccc(Cl)c1,5.91%,
Cc1ccc(F)c(NC(=O)/C(C#N)=C(\O)c2ccc(C(C)(C)C)cc2)c1,14.8% [at 30.8 µM],
CCOC(=O)c1sc(NC(=O)c2ccncc2)nc1C,13.6%,
Cc1ccc(NC(=O)CSc2ncn[nH]2)cc1C,26.6%,
CCCCC(CC)Cn1c(Oc2ccccc2)nc2c1c(=O)n(C)c(=O)n2C (stereo not given),-30%,
Clc1c(Cl)c(Cl)c2n[nH]nc2c1Cl,-7.56%,
O=C(O)CN1C(=O)/C(=C\c2cccc(OCc3ccc(Cl)cc3)c2)SC1=S,0.802%,
COc1cccc(CC(=O)Nc2ccc(S(=O)(=O)Nc3nccs3)cc2)c1,9.39% [at 30.8 µM],
O=C(O)c1cccc(NC(=O)c2cn(-c3ccccc3)nc2-c2cc3ccccc3o2)c1,16.8% [at 30.8 µM],
CCc1cccc2sc(NC(=O)c3ccc(N4C(=O)CCC4=O)cc3)nc12,5.48%,
O=C1C(Cl)=C(N2CCC(C(=O)O)CC2)C(=O)c2ccccc21,,15.8 µM (active)
CCOC(=O)/C(=C\c1ccc(N2CCC(c3ccccc3)=N2)cc1)C(C)=O,,12.6 µM (active)

SMILES,activation,Potency
Cc1cccc(C2c3[nH]c4ccccc4c3CCN2Cc2cccn2-c2ncccn2)c1 (stereo not given),17.6% [at 30.8 µM],
O=c1[nH]c2cc3c(cc2cc1CN(Cc1ccccc1)Cc1nnnn1Cc1ccco1)OCCO3,16.4%,
CSCCC(NC(=O)c1ccc(Cl)cc1)C(=O)OCC(=O)NCc1ccco1 (stereo not given),-1.33% [at 30.8 µM],
COc1cc(SC)ccc1C(=O)N(Cc1ccccc1)c1ccccc1,15.8%,
Cc1ccc(NC(=O)c2ccc(CN3CC(=O)N4CCCCC4C3=O)cc2)c(C)c1 (stereo not given),23.7%,
Cn1c(=O)c2nc(SCC(=O)Nc3ccc(Cl)c(Cl)c3)n(C)c2n(C)c1=O,12.7%,
OCC[n+]1ccc(/C=C/c2c[nH]c3ccccc23)cc1,,56.2 µM (active)
CC1C/C(=C/c2cccn2C)C(=O)/C(=C/c2cccn2C)C1 (stereo not given),,79.4 µM (active)
Cc1ccc(C(C)C)cc1OCC(=O)NC1CCCCCCC1,-2.78% [at 30.8 µM],
COc1ccc(OC)c(NC(=O)Cc2c(C(=O)O)n(C)c3ccc(C)cc23)c1,23.4%,
COc1ccccc1Sc1nc(-c2ccccc2)ncc1OC,18.8% [at 30.8 µM],
O=C(c1ccccc1[N+](=O)[O-])N1CCN(c2ccc(N3CCOCC3)nn2)CC1,11.9%,
CCOC(=O)c1ccccc1NC(=S)N1CCC(N2CCCCC2)CC1,5.01%,
CC[n+]1c(/C=C/C=C/N(C(C)=O)c2ccccc2)sc2cc(OC)ccc21,,50.1 µM (active)
COC(=O)C1=CN(c2ccc(F)cc2)C(N)=C(C#N)C1c1cccc(OC)c1OC (stereo not given),17% [at 30.8 µM],
O=C(O)CCCCCN1C(=O)/C(=C/c2cn(-c3ccccc3)nc2-c2cccs2)SC1=S,,14.1 µM (active)
CCOC(=O)c1c(/N=C/C2=C(O)CC(C)(C)CC2=O)sc(C)c1C,1.97% [at 30.8 µM],
CCc1nnc(NS(=O)(=O)c2ccc(Nc3ccc([N+](=O)[O-])c4nonc34)cc2)s1,0.652%,
CC(Sc1ccc(Cl)cc1)C(=O)NNC(=O)c1csc(N2CCOCC2)n1 (stereo not given),30.8% [at 30.8 µM],
C=CCOc1ccc(/C=C2\SC(=S)N(NS(=O)(=O)c3ccccc3)C2=O)cc1,2.09%,
